# Test results: PubChem BioAssay AID504660 (National Center for Advancing Translational Sciences (NCATS), 2011)
# Values joined by “and” are separate entries in the source; they are usually repeats but may differ in a detail not shown here. Identical values can stand only once. The whole screen tested about 360,000 compounds, of which about 3,700 (1%) were called active. Many of the other results were omitted from the sample, so actives are more common in it than they were. Values without a mark were called inactive. No stated cut-off is given here; in the data, active means activation above about 30%; inactive means the rest.
# Target: D(1A) dopamine receptor (Homo sapiens) (UniProt P21728)
# Assay: Allosteric Agonists of the Human D1 Dopamine Receptor: qHTS; further: 0% is about no effect
# Details: HEK293 T-REx D1 cells, calcium flux, agonist mode; at 2 µM; stronger effect = higher value
# How it was run: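 Agonism was scored from calcium flux recorded over 180 s (1 read/s) after pintool compound addition, following a 10-cycle baseline. Cells were inducible force-coupled HEK293 TREx D1, plated overnight at 30 C and loaded with no-wash calcium dye.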
# Chain of D(1A) dopamine receptor (Homo sapiens) (P21728 whole entry, looked up): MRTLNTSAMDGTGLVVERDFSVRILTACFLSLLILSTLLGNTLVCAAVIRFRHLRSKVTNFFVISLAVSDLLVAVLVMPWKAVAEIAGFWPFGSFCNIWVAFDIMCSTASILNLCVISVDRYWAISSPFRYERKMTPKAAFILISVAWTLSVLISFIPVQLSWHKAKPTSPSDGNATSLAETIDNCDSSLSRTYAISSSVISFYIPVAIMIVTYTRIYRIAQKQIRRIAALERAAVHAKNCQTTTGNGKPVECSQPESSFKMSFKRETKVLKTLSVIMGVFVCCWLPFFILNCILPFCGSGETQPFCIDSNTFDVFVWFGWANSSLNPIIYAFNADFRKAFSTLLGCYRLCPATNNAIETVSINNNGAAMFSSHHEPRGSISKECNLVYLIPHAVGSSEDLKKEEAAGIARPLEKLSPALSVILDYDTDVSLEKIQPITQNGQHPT
row,SMILES,activation
1,CCOC(=O)C1CCCN(C(=O)Cn2ncc3c(C)n(Cc4ccc(F)cc4)c(C)c3c2=O)C1 (stereo not given),5.3%
2,Cc1cc(C)cc(NC(=O)C2CCCN2S(=O)(=O)c2cccc3cccnc23)c1 (stereo not given),34.7% (active)
3,CCOC(=O)c1c(C)[nH]c(CCC(=O)NCCCN2CCN(c3cc(C)ccc3C)CC2)c1C,22.5%
4,CC(C)Cc1cc(C(=O)Nc2cc(Br)ccc2O)no1,-1.17%
5,COc1cccc(/C=C/C(=O)OCC(=O)N2CCCc3ccccc32)c1,9.89%
6,Cc1ccc2c(c1)N(C(=O)CCC(=O)NCc1ccccc1F)CC(C)O2 (stereo not given),1.03%
7,COc1ccc(NC(C)=O)cc1NC(=O)CN1CCN(C2c3ccccc3-c3ccccc32)CC1,1.82%
8,COc1ccc(C(=O)N2CCC(c3nc4ccccc4o3)CC2)cc1,0.0167%
9,O=C(N/N=C/c1sc(N2CCCCC2)nc1-c1cccs1)c1cccnc1,32.8% (active)
10,Fc1cnc(N2CCOCC2)nc1NCc1ccccc1,1.23%
11,CCSc1nsc(NC(=O)Nc2cccc(C(C)=O)c2)n1,29.4%
12,COc1ccc(CCNC(=O)c2ccc(CS(=O)(=O)c3ccc(Br)cc3)o2)cc1OC,17.3%
13,COc1ccc(Cl)cc1S(=O)(=O)Nc1cccc(C(=O)O)c1,2.88%
14,CCOc1ccc(Cn2nnc(C(=O)NCc3ccccc3)c2N)cc1,36.7% (active)
15,Cc1cc(OCC(=O)NCC2(N(C)C)CCCCC2)cc(C)c1Cl,9.34%
16,COc1ccc(C(=O)CSc2n[nH]c(N)n2)cc1,-2.12%
17,COc1ccc(NC(=O)c2ccc3oc(=O)c(S(=O)(=O)c4ccc(F)cc4)cc3c2)c(OC)c1,-0.0208%
18,CCOc1ccc(S(=O)(=O)c2cn(Cc3ccccc3)c3ccc(OCC)cc3c2=O)cc1,1.46%
19,COC1=C/C(=C/c2c(N)n3nc(CC(=O)N4CCOCC4)sc3nc2=O)C=CC1=O,8.23%
20,Cc1ccc(NC(=O)NC(C)c2c(-n3cccc3)sc(C)c2C)c(C)c1 (stereo not given),-1.09%
21,Cc1ccc(S(=O)(=O)N2CCC(C(=O)Nc3cc(C)ccc3C)CC2)cc1,1.28%
22,Cn1nc(-c2ccccc2)c(CO)c1Sc1ccccc1,2.17%

row,SMILES,activation
1,COc1ccc(OCC(O)CNCCNc2nccc(C(F)(F)F)n2)cc1 (stereo not given),1.81%
2,O=C(CNC(=O)c1ccc(Br)o1)NCC1CCCO1 (stereo not given),0.969%
3,O=S(=O)(c1ccc(Cl)cc1)c1nnn2c1nc(NC1CCCC1)c1sccc12,-0.225%
4,CCC(Oc1ccccc1)C(=O)NCc1cccnc1 (stereo not given),1.93%
5,CC1(c2ccc(Cl)cc2)NC(=O)N(CC(=O)c2ccc3c(c2)OCO3)C1=O (stereo not given),53.1% (active)
6,CCOC(=O)c1c(C)oc2ccc(N(C(=O)c3ccncc3)S(=O)(=O)c3ccc(CC)cc3)cc12,2.86%
7,O=C(/C=C/c1ccc(OCc2c(F)cccc2Cl)cc1)N1CCOCC1,59.7% (active)
8,Oc1ccccc1-c1nc(/C=C/c2ccc(F)cc2)no1,5.78%
9,COc1cc(NC(=O)Cn2c(=O)n(Cc3ccco3)c(=O)c3oc4ccccc4c32)cc(OC)c1,-0.131%
10,CCOC(=O)C1CCN(C(=O)C2CCN(S(=O)(=O)c3c(C)noc3C)CC2)CC1,-2.99%
11,O=C(Cn1nc(Cc2cccnc2)c2ccccc2c1=O)NCC1COc2ccccc2O1 (stereo not given),0.536%
12,N=c1n(Cc2ccc(Cl)cc2)c2ccccc2n1CC(O)c1ccco1 (stereo not given),92.6% (active)
13,Cc1cccc(CN2CCC(CNC(=O)Nc3ccc(F)c(Cl)c3)CC2)c1,42.5% (active)
14,CCCCCCn1nnc2sc(-c3ccccc3)cc2c1=O,2.52%
15,Cc1c(NC(=O)CCCOc2ccccc2)cccc1[N+](=O)[O-],0.0331%
16,CCn1cc(CN2CCC(C(=O)Nc3cccc(-c4cccc(Cl)c4)c3)CC2)c(C)n1,17.5%
17,Cc1cccc(C)c1Nc1c(-c2ccccc2O)nc2ncccn12,-0.792% and 1.73%
18,CC(C)c1ccc(NS(=O)(=O)c2ccc3[nH]cc(C(=O)NC4CCCC4)c(=O)c3c2)cc1,5.71%
19,CCC(=O)Nc1ccc2nc(SCC(=O)N3CCc4ccccc43)sc2c1,4.11%
20,CO/N=C(/CS(=O)(=O)c1ccc(Br)cc1)c1ccc(OC)cc1,0.348%
21,CCCCOC(=O)/C(C#N)=C/c1ccc(-c2cccc(C(F)(F)F)c2)o1,6.87%
22,Cc1cccc(-n2c(SCC(N)=O)nc3c(oc4ccccc43)c2=O)c1,-1.27%

row,SMILES,activation
1,COc1ccc(Cl)cc1S(=O)(=O)N1CCC(O)(c2ccc(Cl)cc2)CC1,4.61%
2,O=C(NCCCN1CCN(c2ccc(F)cc2)CC1)Nc1ccc([N+](=O)[O-])cc1,32.8% (active)
3,CN(Cc1ccccc1)CC(O)COc1ccc(CNCc2cc3ccccc3s2)cc1 (stereo not given),36.8% (active)
4,COc1cccc(C(=O)Nc2ccc(-c3cc(C(F)(F)F)nn3-c3ccccc3)cc2)c1,2.16%
5,Cc1cccc(C(CC(=O)NCC2(c3ccccc3)CCCC2)c2ccccc2)c1O (stereo not given),2.41%
6,Cc1ccc(Cl)cc1N1CCN(C(=O)c2cn(C)c3ccc(S(=O)(=O)N(C)C4CCCCC4)cc3c2=O)CC1,3.27%
7,CCOC(=O)N1CCc2c(sc3c2c(=O)n(Cc2ccccc2)c(=O)n3CC(=O)Nc2cccc(C)c2)C1,47.3% (active)
8,CCC1CCCCN1S(=O)(=O)c1ccc(NC(=O)c2cc(=O)c3ccccc3o2)cc1 (stereo not given),0.0446%
9,Cc1ccc2nc(COc3cccc(NC(=O)c4ccccc4Cl)c3)cc(=O)n2c1,0.0743%
10,COc1cccc(NC(=O)C2CCN(c3cc(C)nc4c(-c5ccc(Cl)cc5)c(C)nn34)CC2)c1,0.702%
11,O=C(NCc1nnc(C(=O)Nc2ccc(C(F)(F)F)cc2Cl)o1)c1ccccc1,-0.686%
12,CCc1nc2cccnc2n1-c1ccc(CC(=O)Nc2c(C)cccc2C)cc1,1.78%
13,CCc1ccc(C2CC(=O)c3c([nH]c(C(=O)OCc4ccc(C)cc4)c3C)C2)cc1 (stereo not given),3.18%
14,CCCN(CCC)S(=O)(=O)c1ccc(C(=O)NNC(=O)c2cc(OC)c(OC)c(OC)c2)cc1,6.23%
15,c1ccc(COc2ccccc2CNCc2cccnc2)cc1,34.6% (active)
16,Cc1cc(C)c(/C=C2\C(=O)Nc3ccccc32)[nH]1,92.6% (active)
17,Cc1ccc(NC(=O)c2ccc(CN3CC(=O)N4CCCCC4C3=O)cc2)c(Cl)c1 (stereo not given),1.1%
18,Cc1[nH]c2ccccc2c1C(c1ccccc1)c1cccs1 (stereo not given),0.783%
19,Cc1ccc2nc(COc3cccc(NC(=O)Nc4ccc(C)c(Cl)c4)c3)cc(=O)n2c1,-0.44%
20,O=C(/C=C/c1ccc(N2CCOCC2)cc1)c1ccccc1,108% (active)
21,CCCOc1ccc(-c2c(C(=O)N/N=C/c3ccco3)nnn2-c2nonc2N)cc1,13.8%
22,O=C(/C=C/c1ccc(F)cc1)NC(=S)NNC(=O)c1cccnc1,1.33%

row,SMILES,activation
1,COC(=O)CC1=NN(c2nc(C)cc(C)n2)C(=O)C1,13.3%
2,CCOc1ccc(-c2nonc2NC(=O)c2oc3ccc(CC)cc3c2C)cc1,5.77%
3,COc1ccc(-n2ccnc(NCCc3ccc(Cl)cc3)c2=O)cc1OC,1.51%
4,Cc1cccc(NC(=O)N2CCC(CN3CCc4ccccc4C3)CC2)c1C,6.8%
5,Cc1ccc(NC(=O)Cc2ccc(NC(=O)N3CCCCc4ccccc43)cc2)cc1,4.12%
6,CCC(O)C1CCN(Cc2cn(-c3ccc(OC)cc3)nc2-c2cccc(F)c2)CC1 (stereo not given),34.2% (active)
7,O=C(Cn1c(COc2ccccc2)nc2ccccc21)Nc1cc(Cl)c(Cl)cc1Cl,-0.172%
8,Cc1ccccc1N/C(SCc1ccc(Cl)cc1)=C(/C#N)C(N)=O,3.17%
9,O=S(=O)(NC1CC1)c1ccc2c3c(cccc13)CC2,2.42%
10,CCN1CCN(CCNC(=O)c2ccc(/C=C3/Sc4ccccc4N(Cc4cccc(C)c4)C3=O)cc2)CC1,48.6% (active)
11,Cc1ccccc1CNC(=O)CCCn1nc(C)c2sc3ccccc3c2c1=O,5.39%
12,C=CCSc1nnc(N2C(=O)C(O)=C(C(=O)c3ccco3)C2c2ccc(F)cc2)s1 (stereo not given),54.8% (active)
13,Cc1ccccc1CNC(=O)C1CCCN(S(=O)(=O)N(C)c2ccc(F)cc2)C1 (stereo not given),2.76%
14,Nc1c(C(=O)c2cccs2)sc2nsc(SCCN3CCCCC3)c12,257% (active)
15,CC(C)NC(=O)c1nn(-c2ccccc2F)nc1CO,1.01%
16,CCc1cc(C(=O)c2ccc(OC)cc2)c(NC(=O)CN2CCN(C)CC2)s1,32.2% (active)
17,CCOc1ccc(CNC(=O)c2ccc3c(c2)nnn3C2CCCC2)cc1,1.9%
18,CCn1c(CN2CCC(C)CC2)nc2cc(NC(=O)c3ccccc3[N+](=O)[O-])ccc21,0.209%
19,COC(=O)c1cccc(NC(=O)CSc2nc(C)cc(=O)[nH]2)c1,1.14%
